# Only some compounds are listed: those with a hit (about 1.5% of all), similar ones and a draw of the others.
# miR-122 sensor – inhibitors of miR-122 in Huh7 cells; Huh7 miR-122 Renilla luciferase sensor, 48 h; neutral wells = 0, positive control = 100; AID 602342; activation (reporter increase), % at 12.5 µM; 340,000 tested, 0.3% active;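 active means mean replicate activation score at least 90 and every replicate individually at or above 90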;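 further: higher luciferase means less miR-122 activity so hits act as miR-122 inhibitors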
# NRP1-CendR mod – NRP-1/CendR interaction modulation. 360,000 tested, 0.85% active. FAM-RPARPAR peptide binding to NRP-1, fluorescence polarization. O14786. inhibition, % at 25 µM;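 active means inhibition or corrected inhibition above about 18%, plus a signal ratio from 0.5 to 1.5, limit read from the data, passing the limit was not always enough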
# RAD52 anneal inh – inhibitors of human RAD52 DNA annealing; P43351; recombinant RAD52 DNA annealing, FRET fluorescence; inhibition, % at 18.7 µM; 360,000 tested, 0.46% active; AID 651710;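 active means every replicate showing at least 50% inhibition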
# DNA FID counter – fluorescent intercalator displacement, NS3 helicase counter-screen. inhibition, % at 7.9 µM. DNA fluorescent intercalator displacement, fluorescence. AID 1845. 290,000 tested, 0.17% active; in the data active means inhibition above about 37%;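 further: 0% = vehicle and 100% = reference compound; higher means more ethidium bromide displaced from hairpin DNA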
# RAD54 branch – RAD54 (human) branch migration inhibition; inhibition, % at 10.4 µM; Q92698; 360,000 tested, 0.14% active; RAD54 Holliday junction branch migration, FAM/BHQ fluorescence; AID 602329;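 active means mean normalized replicate activity at least 40 and at least half of replicates scoring 40 or more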;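 further: 0% = median of neutral control wells and 100% = median of positive control wells; inhibitors cause a drop in the FAM fluorescence signal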
# Glyco luc inh – blocks N-linked glycosylation in D54 reporter cells; D54 ERlucT glycosylation luciferase reporter, 24 h; percent of 100 nM tunicamycin response; reporter increase, % at 12.5 µM; 360,000 tested, 0.23% active; AID 588692;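 active means mean luciferase reporter signal, scaled so untreated is 0 and the glycosylation-blocking control 100, at or above a set limit in every replicate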;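 further: luciferase carries N-glycosylation sites so blocking glycosylation raises the light; 0% = median of neutral control wells and 100% = median of 100 nM tunicamycin wells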
# * marks the source's active call; other numbers are inactive results; ? = inconclusive; . = not tested or not shown; ! = repeats disagree; [ ] = remark or other dose.
SMILES,miR-122 sensor,NRP1-CendR mod,RAD52 anneal inh,DNA FID counter,RAD54 branch,Glyco luc inh
C[C@@H]1CN([C@H](C)CO)C(=O)c2cccc(NC(=O)C3CCOCC3)c2O[C@H]1CN(C)Cc1ccc(C(F)(F)F)cc1,71[16.7 µM],.,6,.,-10,.
O=C(C[C@H]1C=C[C@H](NC(=O)c2cccc(F)c2)[C@@H](CO)O1)NCc1ccccc1,3[16.7 µM],.,-2,.,5,.
O=C(C[C@H]1CC[C@H]2[C@@H](COC[C@H](O)CN2CC2CCCC2)O1)NCC1CC1,.,.,-6,.,.,.
O=C(CCN1C(=O)/C(=C/c2cccs2)SC1=S)N1CCCCC1,0,-21,-129,-24,-7,50*
Cc1cc(C)nc(/N=C(\N)Nc2ccc(CC(=O)OC(C)C)cc2)n1,-2,10,11,3,-3,48*
COc1ccc2c(c1)CCc1c(C(=O)NCc3ccc(Cl)cc3)noc1-2,-9,16,.,1,.,2
C[C@H]1CCCCO[C@H](CN(C)C(=O)Cc2ccccc2)[C@@H](C)CN([C@@H](C)CO)C(=O)c2cc(NS(=O)(=O)c3ccc(Cl)cc3)ccc2O1,-9[16.7 µM],.,-12,.,5,.
C#CCOCCOCCOCCNc1nc(N2CCN(C(=O)CCCCCCCCCCNC(=O)Cn3cc(CCCCCN)nn3)CC2)nc(N2CCN(C(=O)CCCCCCCCCCNC(=O)Cn3cc(CCCCCN)nn3)CC2)n1,2,18*,.,.,?,2
C#CCNC(=O)C1=C[C@@H](C2CCCCC2)C[C@@H](OCc2ccc(CO)cc2)O1,1,28*,-6,-37,-12,1
CN1CCC(NCCC(c2ccc(F)cc2)c2ccc(Cl)cc2)CC1 (configuration not stated),.,-2,29,42*,.,-5
CC1CCCCN1CCNC(=O)c1ccc2c(c1)N(Cc1cccc(Cl)c1)C(=O)c1ccccc1S2=O (configuration not stated),-3,9,9,36,9,-5
COc1ccccc1NS(=O)(=O)c1cc(NC(=O)c2cccc(S(=O)(=O)N(C)C)c2)ccc1N1CCOCC1,135*,6,-7,.,.,-7
CC(C)NC(=S)N/N=C/c1ccccc1[N+](=O)[O-],.,-8,-19,6,.,2
CC(=O)c1ccc(C(=O)N(CCN(C)C)c2nc3c(Cl)cccc3s2)cc1,-9,0,29,6,28,2
C[C@H](CO)N1C[C@H](C)[C@H](CN(C)Cc2ccc(C(=O)Nc3ccccc3N)cc2)Oc2ccc(NC(=O)C3CC3)cc2CC1=O,165*[16.7 µM],.,7,.,5,.
Cc1ccc(NC(=O)c2ccc(Cl)cc2[N+](=O)[O-])nc1,.,-2,-1,-2,.,31*
O=C(Cc1ccccn1)NCC[C@@H]1CC[C@H](NS(=O)(=O)c2ccc(Cl)cc2)[C@H](CO)O1,.,.,-1,.,-8,.
C/C=C/c1ccc2c(c1)O[C@H](CN(C)Cc1ccccn1)[C@H](C)CN([C@H](C)CO)S2(=O)=O,19[16.7 µM],.,14,.,-7,.
CS(=O)(=O)N1C[C@@H](O)COC[C@H]2O[C@@H](CC(=O)NCc3ccc(-c4ccccc4)cc3)CC[C@@H]21,4[16.7 µM],.,59*,.,19,.
Cc1ccc(C23CC4CC(CC(CN)(C4)C2)C3)cc1,.,4,4,14,.,-1
COc1ccc([C@H]2CC(=O)C=C(c3ccccc3C(F)(F)F)C2)cc1,3,29*,6,.,-3,-4
CCCCOc1ccc(C(=O)N/C(=C/C=C/c2ccccc2)C(=O)O)cc1,.,21*,-5,-29,.,2
CCS(=O)(=O)N1CC2(C1)[C@@H](c1ccccc1)[C@@H](CO)N2C(=O)C1CC1,.,.,-4,.,.,.
CCCCOc1ccc(C(=O)Nn2cnnc2)cc1,4,25*,.,-4,0,2
CCC(C)c1ccc(NC(=S)NCc2cccs2)cc1 (configuration not stated),174*,14,.,-7,3,-1
SMILES,miR-122 sensor,NRP1-CendR mod,RAD52 anneal inh,DNA FID counter,RAD54 branch,Glyco luc inh
COc1ccccc1Nc1nc2ccc(C)cc2cc1C#N,-3,29*,.,3,-12,3
C[C@H](CO)N1C[C@H](C)[C@H](CN(C)Cc2ccncc2)OCCCC[C@H](C)Oc2ccc(NC(=O)Nc3ccc(C(F)(F)F)cc3)cc2C1=O,-15[16.7 µM],.,32,.,2,.
CCN1CCN(Cc2ccc(NC(=O)c3cc(NC(=O)C4=NN(c5ccccc5)C(=O)C4)cc(OC)c3)cc2C(F)(F)F)CC1,-8,2,-5,.,-1,0
COc1cc(C)cc(C(=O)O)c1C1=C(O)c2cccc(O)c2C(=O)C1=O,-9,28*,-6,.,-6,0
C[C@@H]1CN([C@@H](C)CO)C(=O)Cc2cc(NS(=O)(=O)c3cn(C)cn3)ccc2O[C@@H]1CN(C)CC1CC1,42[16.7 µM],.,-14,.,-1,.
C/C(=N\N(c1ccccc1)c1ccccc1)c1ccc(O)cc1,-22,11,-16,-19,10,1
CO[C@H]1CN(C)C(=O)c2ccc(NC(C)=O)cc2OC[C@@H](C)N(Cc2ccccn2)C[C@H]1C,-5[16.7 µM],.,4,.,3,.
O=C(CCN1C(=O)/C(=C\c2ccccc2)SC1=S)N1CCCCC1,-9,6,-2,-13,10,56*
C/C=C/c1ccc2c(c1)O[C@@H](CN(C)C(=O)C1CCC1)[C@H](C)CN([C@H](C)CO)S2(=O)=O,0[16.7 µM],.,.,.,.,.
Cc1cc(C)cc(NS(=O)(=O)c2ccc(NC(=S)NC(=O)c3cccs3)cc2)c1,133*,6,.,-5,-1,0
O=C(c1cccc(S(=O)(=O)N2CCCCC2)c1)N1CCc2ccccc21,.,32*,12,-22,.,-1
C[C@@]12CCC=C[C@H]1[C@H](c1ccc(/C=C/c3ccccc3)cc1F)N(Cc1ccccc1)C2=O,-4,21*,-60,.,-2,-6
O=C(COc1ccc2c3c(c(=O)oc2c1)CCC3)NCCCN1CCOCC1,-6,-2,-9,8,2,2
CCCCN1CC[C@H]2C=CC[C@@H](C(=O)Nc3ccccc3)[C@H]2C1=O,-3,32*,-2,.,1,2
C[C@H](CO)N1C[C@H](C)[C@@H](CN(C)C(=O)Nc2ccccc2)Oc2c(NS(C)(=O)=O)cccc2C1=O,2[16.7 µM],.,6,.,-1,.
CCc1cc(OCCN(C)C)ccc1Cl,.,-3,-5,2,.,2
CCN1C(=NCCc2ccccn2)N[C@@H](c2cccc(C(F)(F)F)c2)C(C(=O)OC)=C1C,-2,21*,-16,.,0,-3
C#CCOCCOCCOCCNc1nc(N2CCN(C(=O)[C@H]([C@@H](C)CC)n3cc([C@@H](N)CC(C)C)nn3)CC2)nc(N2CCN(C(=O)[C@H](CCCCN)n3cc([C@@H](N)C(C)CC)nn3)CC2)n1 (some centres not stated),0,2,.,45*,8,1
CNC(=O)C[C@@H]1CC[C@H]2[C@@H](COc3ccc(NC(=O)Nc4ccc(F)cc4)cc3C(=O)N2C)O1,2[16.7 µM],.,0,.,-5,.
Cc1ccccc1S(=O)(=O)N1C[C@@H](O)COC[C@H]2O[C@H](CC(=O)NCCc3ccccc3)CC[C@@H]21,-6[16.7 µM],.,72*,.,-23,.
Cc1ccc(S(=O)(=O)N(C)C[C@H]2Oc3ccc(NS(=O)(=O)c4cn(C)cn4)cc3CC(=O)N([C@H](C)CO)C[C@@H]2C)cc1,3[16.7 µM],.,.,.,.,.
NS(=O)(=O)c1ccc(NC(=O)c2cccc3cc4ccccc4nc23)cc1,.,-36,0,.,.,62*
